Compounds without any hit were thinned out: in the full panel of roughly 83,000, 20% have a hit.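 How to read the values: 0–100, growth inhibition (40 = 60% inhibited); 0, no net growth; -100 to 0, cell death (-40 = 40% of starting cells died; -100 = all dead).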 A number with no mark means an inactive call. Calls of active or inactive are those of the source. How the source made its calls: active means growth percent below 10; inactive means the rest.
tested on: SR leukemia; experiment: NCI-60 one-dose screen, 48 h (100 = growth as untreated, 0 = no growth, -100 = all killed); details: 10 µM unless noted

Compound | growth
COC(=O)C1=CCC(n2cnc3c(N)ncnc32)O1 (stereo not given) | 102%
CCN(Cc1cccc(S(=O)(=O)[O-])c1)c1ccc(C(=C2C=CC(=[N+](CC)Cc3cccc(S(=O)(=O)O)c3)C=C2)c2ccccc2S(=O)(=O)O)cc1 | 95.6%
CC(NC(=O)Oc1cccc2ccccc12)c1ccccc1 (stereo not given) | 90.8%
OC(c1cc(-c2cccc(Cl)c2)nc2ccccc12)C1CCCCN1 (stereo not given) | -33.8% (active)
O=C(Nc1ccccc1OC(=O)c1ccccc1)c1ccccc1 | 58.8%
Cc1ccccc1NC(=O)NC(CC(N)=O)c1ccc2c(c1)nc(-c1cccc(Oc3ccc(C(C)(C)C)cc3)c1)n2CCCN1CCCCC1C (stereo not given) | -33.9% (active)
O=C(C(=O)c1cc(Br)ccc1O)c1cc(Br)ccc1O | 24.3%
Fc1ccccc1C1c2ccccc2-c2nccn21 (stereo not given) | 78.1%
COc1cc(/C=C\C(C)=N\Nc2ccccc2)ccc1O | 39.3%
COc1cc(/C=N/NC(=O)c2ccc(C(F)(F)F)nc2Nc2ccc(Cl)cc2C)ccc1O | -14.6% (active)
O=Cc1ccccc1C(=O)O | 89.8%
COc1cc(NC(=O)NCc2ccco2)ccc1-c1ccc(NC(=O)NCc2ccco2)cc1OC | 55.6%
COc1cccc(/C=N/Nc2nc3ccccc3s2)c1OC | 45.9%
O=C(N/N=C/c1ccc(Cl)cc1Cl)c1ccccc1Nc1cccc(C(F)(F)F)c1 | 56.3%
COc1ccc(NS(=O)(=O)N2CCCCC2)cc1 | 95.3%

Reference: PubChem BioAssay (NCI)
